PubChem BioAssay (NCI)
The panel holds about 79,000 compounds, 15% with a hit somewhere; the sample as a whole holds those more often. Activity calls are given as the source filed them. No stated cut-off is given here; in the data, active means growth inhibition above about 70%; inactive means the rest. Where a SMILES comes first, the peptide text is derived from it. [ ]: non-standard residue; d: D form. The star is where a group is joined. ξ: configuration not given here. Tos = Cc1ccc(S(=O)(=O)*)cc1; ξY = NC(Cc1ccc(O)cc1)C(=O)O

assay: NCI Yeast Anticancer Drug Screen. Data for the cln2 rad14 strain (AID 165);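 further: 0% = growth equal to vehicle treated cultures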; settings: S. cerevisiae cln2 rad14 strain, at 50.0 µM, active compounds read high
Procedure, shortened: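 cln2 rad14 yeast strain; compound exposure; growth inhibition read vs vehicle controls.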

SMILES	growth inhibition
CCC(C(C)O)[N+](=O)[O-] (configuration not stated)	4.15% (inactive)
CCN(CC)CCNc1c2ccc(Cl)cc2nc2c1c(C)nn2C	21% (inactive)
ClC(Cl)(Cl)SSC(=Nc1ccccc1)SSC(Cl)(Cl)Cl	-0.8% (inactive)
CC1CN=C(c2c(O)ccc3ccccc23)S1 (configuration not stated)	26.8% (inactive)
CCc1c(C)c(C#N)c(=S)n(C2OC(COC(C)=O)C(OC(C)=O)C(OC(C)=O)C2OC(C)=O)c1-c1ccccc1 (configuration not stated)	8.25% (inactive)
O=C1NC(CO)C(=O)NC1CO (configuration not stated)	-2.75% (inactive)
CCCCC(CCCC)(C(=O)NC)c1ccccc1	-14.2% (inactive)
CN(C)CCC(CCN(C)C)=NOC(=O)c1ccccc1	8.55% (inactive)
COC(=O)C(Cc1ccc(O)cc1)NC(=O)CNS(=O)(=O)c1ccc(C)cc1 (stereo not drawn) (Tos-Gly-[ξY]-OMe)	10.9% (inactive)
C/C(=N/O)c1ccc(O)cc1O	-8.6% (inactive)
Cc1cc(Cl)ccc1NC(N)=O	22.4% (inactive)
O=C(OCC1OC(Br)CC(OC(=O)c2ccc([N+](=O)[O-])cc2)C1OC(=O)c1ccc([N+](=O)[O-])cc1)c1ccc([N+](=O)[O-])cc1 (configuration not stated)	-22.4% (inactive)
CCCCCCCCOC(=O)C(C)OC(C)=O (configuration not stated)	13.8% (inactive)
CN(C)Cn1c2ccccc2c2ccccc21	0.1% (inactive)
NCCCn1c2ccccc2c2cnccc21	-6.65% (inactive)
[N-]=[N+]=Nc1ccccc1Oc1ccccc1	17.7% (inactive)
COc1ccccc1NC(=O)C(CC(C(=O)Nc1ccccc1OC)/C(C)=N/Nc1ccc([N+](=O)[O-])cc1[N+](=O)[O-])/C(C)=N/Nc1ccc([N+](=O)[O-])cc1[N+](=O)[O-] (configuration not stated)	10.6% (inactive)
CC(=O)C1C(=O)C(=O)N(c2ccc(S(N)(=O)=O)cc2)C1=O (configuration not stated)	-32.7% (inactive)
CC(C)OCC(O)CNCCN (configuration not stated)	-2.5% (inactive)
CCOC(=O)C/C(C)=N\NS(=O)(=O)c1ccc([N+](=O)[O-])cc1	-30.1% (inactive)
Cc1cc(-n2cnc3c(Cl)ncnc32)ccc1N	5.05% (inactive)
CCOC(=O)CNc1nc(Cl)nc(NCC(=O)OCC)n1	-43.2% (inactive)

assay: NCI Yeast Anticancer Drug Screen. Data for the bub3 strain (AID 167); settings: S. cerevisiae bub3 mutant strain, at 50.0 µM, active compounds read high
Procedure, shortened: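 Compounds were applied to a genetically altered yeast strain carrying a cell-cycle control defect. Growth inhibition was scored against vehicle-treated controls.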

SMILES	growth inhibition
CC(C)(C)C1CC[C@H]2c3c([nH]c4ccc(Br)cc34)[C@H]3C(=O)N(c4ccccc4)C(=O)[C@H]3[C@H]2C1 (some centres not stated)	-0.15% (inactive)
O=C(/C=C/c1ccccc1)OCCCl	-22.4% (inactive)
Cn1cccc1/C=N/N=C(/N)NO	-18.5% (inactive)
COc1ccc2ccccc2c1I	23.6% (inactive)
O=C1C(CO)=C[C@@H](O)[C@H]2O[C@@H]12	15.9% (inactive)
CCOC(CNCCC(=O)OC)OCC	-5.35% (inactive)
CCCCNc1nc2ccccc2c2c1ncn2CC(C)C	46.5% (inactive)
CC1CCOC(C)(Cc2ccccc2)O1 (configuration not stated)	-18.1% (inactive)
CC(=O)c1c(O)ccc2c(C)cc(=O)oc12	26.9% (inactive)
O=C1NC2(CCN(CCCC3(c4ccc(F)cc4)OCCO3)CC2)Oc2ccccc21	5.8% (inactive)
CCOP(=O)(OCC)OC1CC(n2cnc3c(N(CC)CC)ncnc32)OC1CO[Si](C)(C)C(C)(C)C (configuration not stated)	47.9% (inactive)
CC(=O)/C=C1/NC(C(=O)c2ccccc2)=CNC1c1ccccc1 (configuration not stated)	9.95% (inactive)
CCOC(=O)c1c(NCc2ccccc2)n(-c2ccccc2)c(=S)n(-c2ccccc2)c1=O	14.8% (inactive)
CCOC(=O)C1(C)CCCc2sc(N)c(C#N)c21 (configuration not stated)	-14.2% (inactive)
Nc1c(O)cccc1C(=O)O	5.1% (inactive)
Cc1cc(C)c(C2CC(O)C(CO)O2)cc1C (configuration not stated)	-3.35% (inactive)
Nc1ccc(S(=O)(=O)NCCS(=O)(=O)O)cc1	-16.2% (inactive)
Cc1nn(C(=O)c2ccncc2)c2c1C(c1ccccc1)SC(N)=N2 (configuration not stated)	15.1% (inactive)
CCC(C(C)O)[N+](=O)[O-] (configuration not stated)	7.25% (inactive)
CCN(CC)CCNc1c2ccc(Cl)cc2nc2c1c(C)nn2C	33.1% (inactive)

SMILES	growth inhibition
ClC(Cl)(Cl)SSC(=Nc1ccccc1)SSC(Cl)(Cl)Cl	64.3% (inactive)
CC1CN=C(c2c(O)ccc3ccccc23)S1 (configuration not stated)	34.4% (inactive)
CCc1c(C)c(C#N)c(=S)n(C2OC(COC(C)=O)C(OC(C)=O)C(OC(C)=O)C2OC(C)=O)c1-c1ccccc1 (configuration not stated)	11.1% (inactive)
O=C1NC(CO)C(=O)NC1CO (configuration not stated)	0.25% (inactive)
CCCCC(CCCC)(C(=O)NC)c1ccccc1	17.1% (inactive)
CN(C)CCC(CCN(C)C)=NOC(=O)c1ccccc1	21.4% (inactive)
COC(=O)C(Cc1ccc(O)cc1)NC(=O)CNS(=O)(=O)c1ccc(C)cc1 (stereo not drawn) (Tos-Gly-[ξY]-OMe)	-1.2% (inactive)
C/C(=N/O)c1ccc(O)cc1O	5.15% (inactive)
Cc1cc(Cl)ccc1NC(N)=O	-3.7% (inactive)
O=C(OCC1OC(Br)CC(OC(=O)c2ccc([N+](=O)[O-])cc2)C1OC(=O)c1ccc([N+](=O)[O-])cc1)c1ccc([N+](=O)[O-])cc1 (configuration not stated)	-8.95% (inactive)
CCCCCCCCOC(=O)C(C)OC(C)=O (configuration not stated)	12.3% (inactive)
CN(C)Cn1c2ccccc2c2ccccc21	-0.8% (inactive)
NCCCn1c2ccccc2c2cnccc21	1.05% (inactive)
[N-]=[N+]=Nc1ccccc1Oc1ccccc1	-16.6% (inactive)
COc1ccccc1NC(=O)C(CC(C(=O)Nc1ccccc1OC)/C(C)=N/Nc1ccc([N+](=O)[O-])cc1[N+](=O)[O-])/C(C)=N/Nc1ccc([N+](=O)[O-])cc1[N+](=O)[O-] (configuration not stated)	17.8% (inactive)
CC(=O)C1C(=O)C(=O)N(c2ccc(S(N)(=O)=O)cc2)C1=O (configuration not stated)	-14.2% (inactive)
CC(C)OCC(O)CNCCN (configuration not stated)	-21% (inactive)
CCOC(=O)C/C(C)=N\NS(=O)(=O)c1ccc([N+](=O)[O-])cc1	8% (inactive)
Cc1cc(-n2cnc3c(Cl)ncnc32)ccc1N	10.8% (inactive)
CCOC(=O)CNc1nc(Cl)nc(NCC(=O)OCC)n1	28.9% (inactive)
